Assay outcomes as filed in PubChem BioAssay.
Hits are enriched below; roughly 6.3% of the tested compounds scored in any of these assays.
NADH coupling = inhibition of NAD/NADH coupling enzymes, library profiling. 65,000 compounds, 0.02% hits. IC50, µM (titrated, usually from 10 µM), inactives show at the top dose inhibition. AID 774. coupled PK/LDH NADH assays, four targets;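 active = single-dose screening hits from any of four coupled enzyme assays that gave an IC50 when retested across doses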;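 note: the DPM-DC format reads NADH fluorescence rather than 340 nm absorbance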
A340 absorber = absorbance at 340 nm; 65,000 tested, under 10 active; fold change at 10 µM; compound absorbance at 340 nm, fold over control;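 active = at 10 µM dose, initial 340 nm absorbance at least 2 fold that of control wells; inactive = change under 2 fold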;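 note: initial absorbance extrapolated from kinetic A340 decline of NADH oxidation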
PMK inhibit = blocks S. pneumoniae phosphomevalonate kinase | purified PMK, PK/LDH-coupled NADH absorbance 340 nm | inhibition, % at 10 µM | 65,000 compounds, 0.49% hits | AID 539;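 active = top-ranked compounds by inhibition in the single 10 µM screen, taking a fixed number of the strongest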;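 note: 0% = full reaction with DMSO carrier and 100% = background rate without enzyme reaction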
MK inhibit = S. pneumoniae mevalonate kinase inhibition; AID 555; purified MK, PK/LDH-coupled NADH absorbance 340 nm; 65,000 compounds, 0.48% hits; inhibition, % at 10 µM;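 active = ranked among the strongest by inhibition in the single 10 µM screen, a fixed top-ranked set picked for dose follow-up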
Fluor 339 460 = intrinsic fluorescence of library compounds, ex339/em460 – biochemical, MLSMR library, data from DPM-DC assay, artefact control, profiling panel | 65,000 compounds, 5.5% hits | AID 709 | fluorescence fold increase at 10 µM | compound autofluorescence, ex339/em460 nm, NADH buffer; hits give high values; 1 = no-compound wells, NADH background;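 active = at 10 µM, mean starting fluorescence two-fold or more over control wells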;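 note: signal is the first read of a kinetic run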
Spn DPM-DC inh = inhibitors of Streptococcus pneumoniae diphosphomevalonate decarboxylase; purified DPM-DC, PK/LDH coupled NADH fluorescence; calls only at 10 µM; 65,000 compounds, 0.49% hits; AID 556;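 active = the 320 compounds with the highest percent inhibition in the single-dose primary screen, excluding strongly autofluorescent ones, cut at about 32% in these data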;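 note: kinetic rate of NADH fluorescence loss reporting ADP formed by the decarboxylase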
The depositor's hits bear a star; i = inactive; . = no result given; + = active, no number.

SMILES | NADH coupling | A340 absorber | PMK inhibit | MK inhibit | Fluor 339 460 | Spn DPM-DC inh
CCOc1cc(S(=O)(=O)NCC2OCCc3ccccc32)c(OCC)cc1-n1cnnn1 (configuration not stated) | 0% | 1.1 | 0 | 0 | 3.9* | .
O=C(Nc1scc(-c2ccc(F)cc2)c1C(=O)O)c1ccco1 | 3% | 1.2 | 0 | 8 | 1.1 | i
COc1ccc(OC)c(-c2cc(C(=O)Nc3cc(C)n(Cc4ccc(Cl)cc4)n3)no2)c1 | 6% | 1 | 18 | 0 | 3.8* | i
CCN(c1ccccc1)S(=O)(=O)c1ccc2[nH]cc(C(=O)N3CCOCC3)c(=O)c2c1 | 11% | 1.1 | 22 | 0 | 2.1* | .
c1ccc2c(c1)[nH]c1c(NCC3CCCO3)ncnc12 (configuration not stated) | 11% | 1.1 | 10 | 7 | 2.8* | i
Cn1c(SCC(=O)NCc2ccco2)nc2ccccc2c1=O | 14% | 1 | 25* | 16 | 1.1 | i
COc1ccc2c(C)c(C(=O)NCC(C)O)oc2c1OC (configuration not stated) | 10% | 1.1 | 15 | 4 | 2.3* | .
Cn1c(=O)c2c(-c3ccccc3)n(C3CCCCC3)cc2n(C)c1=O | 17% | 1 | 31* | 13 | 1.4 | i
CCOc1cc(N2CCOCC2)c(OCC)cc1NC(=O)CN1CCc2ccccc2C1 | 25% | 1.1 | 2 | 73* | 1.1 | i
C=C(C)Cn1c(COc2ccccc2)nnc1SCC(=O)O | 23% | 1.1 | 16 | 20 | 1.4 | +
Cc1noc(C)c1C(=O)OCC(=O)c1cc(C)n(Cc2ccccc2Cl)c1C | 9% | 1 | 17 | 9 | 1 | i
COc1ccc(C(=O)NCCn2ccc3ccccc32)cc1 | 3% | 0.99 | 9 | 9 | 1 | i
CCOC(=O)c1cnc(-n2nc(C)cc2C)nc1NC1CCCCC1 | 6% | 1 | 10 | 8 | 2* | i
COc1ccc(OC)c(-n2c(N)c(C(=O)NCC3CCCO3)c3nc4ccccc4nc32)c1 (configuration not stated) | 0% | 1.1 | 0 | 0 | 2.1* | .
Nc1ccc2nc(-c3ccc(Cl)cc3)[nH]c2c1 | 12% | 1.2 | 18 | 6 | 2.1* | .
CCCN(CCC)S(=O)(=O)c1ccc(C(=O)Nc2nnc(-c3cccc(OC)c3)o2)cc1 | 5% | 1 | 11 | 0 | 2.1* | .
O=C(Oc1ccc(-c2nnco2)cc1)N(c1ccccc1)c1ccccc1 | 4% | 1 | 4 | 7 | 1.1 | i
Cc1cc(C)n2cc(CSc3nnnn3C)nc2n1 | 4% | 1 | 11 | 10 | 2.6* | .
O=C(NCc1cccs1)c1cc2ccccc2o1 | 6% | 1 | 15 | 3 | 1.1 | i
O=C(O)c1cc2n(n1)C(C(F)(F)F)CC(c1ccco1)N2 (configuration not stated) | 2% | 1.1 | 2 | 3 | 1.1 | i
Cc1nn(C)c(C)c1S(=O)(=O)N1CCC(C(=O)NCC2COc3ccccc3O2)CC1 (configuration not stated) | 2% | 1 | 1 | 5 | 1.1 | i
COC(=O)C1=C(C)NC2=C(C(=O)CCC2)C1c1ccsc1 (configuration not stated) | 6% | 1.1 | 0 | 2 | 1.9 | i
CN(Cc1ccccc1)S(=O)(=O)c1ccc2[nH]cc(C(=O)NCC3CCCO3)c(=O)c2c1 (configuration not stated) | 16% | 1 | 18 | 0 | 1.8 | i
COc1ccc(-c2onc3ccc(Cl)cc23)cc1OC | 3% | 1.1 | 3 | 5 | 1.5 | i
CCN(CC)c1ccc2cc(-c3nc4ccccc4n3C)c(=O)oc2c1 | 5% | 1.1 | 4 | 5 | 2.1* | .
SMILES | NADH coupling | A340 absorber | PMK inhibit | MK inhibit | Fluor 339 460 | Spn DPM-DC inh
CC(C)c1ccc(OCc2ccc(C(=O)N3CCN(c4ccccn4)CC3)cc2)cc1 | 3% | 0.99 | 7 | 3 | 1.1 | i
COc1ccc2cc(C(=O)NC3CCCCC3)c(=O)oc2c1 | 7% | 1.1 | 3 | 10 | 3.5* | .
CN(CCO)C(=O)CCC(=O)Nc1ccc(S(N)(=O)=O)cc1 | 6% | 1 | 8 | 10 | 1 | i
CCc1ccccc1N(CC(=O)NCc1ccco1)C(=O)c1snc(C(N)=O)c1N | 6% | 1.1 | 5 | 6 | 3.3* | .
CCOC(=O)C1=C(C)NC2=C(C(=O)C(C(=O)OCC)C(c3ccco3)C2)C1c1ccccn1 (configuration not stated) | 7% | 1.1 | 8 | 6 | 3.6* | .
C=C(C)COc1ccc2c(C)c(C)c(=O)oc2c1OCC(=C)C | 5% | 1.1 | 0 | 9 | 2.1* | .
CC(C)Oc1cc2oc(=O)c3c(c2cc1Cl)CCC3 | 6% | 1.1 | 11 | 7 | 2.3* | i
COc1cc(OC)c(NC2=NCCCCC2)cc1Cl | 3% | 1 | 7 | 0 | 1.1 | i
CCn1c(SCC(=O)Nc2cccc(C)c2)nc2c(c1=O)SC(C)C2 (configuration not stated) | 2% | 1 | 17 | 0 | 1 | i
CCC(C)c1ccc2oc(-c3ccc(NC(=O)c4ncn[nH]4)cc3)nc2c1 (configuration not stated) | 6% | 1.2 | 0 | 11 | 3.6* | .
CN(C)c1nc2n(c(=O)n1)C(C#N)CS2 (configuration not stated) | 0% | 1 | 0 | 1 | 1.1 | i
COc1ccc(C2(O)CCN(CC(=O)Nc3nccs3)CC2)c(OC)c1 | 7% | 0.98 | 18 | 4 | 1 | i
N#Cc1c(N)c(C#N)c(-c2ccc(O)cc2)c2c1CCCC2 | 3% | 1 | 2 | 8 | 2.9* | i
Cc1c(C(=O)NCc2ccc3c(c2)OCO3)sc2nc(-c3ccccc3)cn12 | 18% | 1.1 | 9 | 12 | 1 | +
COc1ccc(C(=O)c2oc3ccc(OC)cc3c2N)cc1 | 8% | 1.1 | 1 | 7 | 1.8 | i
Cc1ccc2c(c1)N(Cc1ccncc1)C(=O)C(C)O2 (configuration not stated) | 8% | 1 | 11 | 5 | 1 | i
CCOC(=O)CSc1nnc(N)s1 | 6% | 1 | 17 | 0 | 1.1 | i
Cc1ccc(NC2c3ncccc3C(=O)N2c2ccccc2C)cc1C (configuration not stated) | 35% | 1.1 | 23 | 83* | 1.2 | i
Cc1ccc(-c2nc(C#N)c(NCCN3CCCCC3)o2)cc1 | 5% | 1.1 | 6 | 4 | 2.1* | .
COc1ccc(-c2c(C)oc3c(CN4CCN(C)CC4)c(O)ccc3c2=O)cc1 | 2% | 1.1 | 0 | 3 | 2.2* | .
O=C(NCc1cn2ccccc2n1)c1ccc(Br)o1 | 4% | 1 | 8 | 3 | 1.1 | i
c1ccc2nc(-c3nc4ccccc4[nH]3)ccc2c1 | 3% | 1 | 0 | 2 | 2.3* | .
CCOc1cc(S(=O)(=O)NCc2ccco2)c(OCC)cc1-n1cnnn1 | 10% | 1 | 13 | 7 | 3.2* | .
c1cc2c3c(cccc3c1)NC1(CCCCCC1)N2 | 9% | 1.1 | 7 | 11 | 3.8* | .
c1ccc(-c2nc3nc4ccccc4nc3n2Cc2ccco2)cc1 | 12% | 1.1 | 15 | 16 | 1.5 | i
